Sampled rows, rich in hits. Any-hit rate of the full collection: about 4%.
FBA Mtb inh: Mtb fructose-bisphosphate aldolase inhibition; purified M. tuberculosis FBA, fluorescence read-out; inhibition, % at 1 µM; 360,000 compounds, 2.3% hits; AID 588726; in the data active = inhibition above about 27%
GDH-TPI counter-1: inhibits GDH-TPI coupling enzymes, artifact for Mtb FBA screen | GDH-TPI coupled enzyme counterscreen, NADH absorbance | inhibition, % at 4.8 µM | 360,000 compounds, 1.2% hits; in the data active = inhibition above about 30%
Mtb betalactam: beta-lactam sensitization of Mtb H37Rv. inhibition, % at 25 µM. 330,000 compounds, 0.27% hits. AID 434955. M. tuberculosis H37Rv growth with meropenem, percent inhibition;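 also: growth measured after seven days incubation then overnight dye step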
RecA intein inh: Mtb RecA intein splicing inhibition | inhibition, % (no concentration beside the values) | 290,000 compounds, 0.75% hits | cell-free RecA intein splicing, fluorescence | P9WHJ3; in the data active = inhibition above about 30%
UGM FP inh: Mtb UDP-galactopyranose mutase inhibition; inhibition, % at 10 µM; AID 504406; purified UGM, fluorescence polarization probe displacement; 320,000 compounds, 0.06% hits; in the data active = inhibition above about 10%, passing the limit was not always enough
Rv3671c inh: Rv3671c (M. tuberculosis) protease inhibition. P9WHR9. inhibition, % at 5.96 µM. 320,000 compounds, 0.048% hits. AID 2606; in the data active = inhibition above about 38%;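 also: extracellular domain of Rv3671c used as enzyme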
Mtb FBA confirm: Mtb FBA inhibition, confirmed. 5,600 compounds, 78% hits. purified M. tuberculosis FBA, fluorescence read-out. inhibition, % at 1 µM. shares compounds with FBA Mtb inh; in the data active = inhibition above about 27%
GDH-TPI counter-2: inhibits GDH-TPI coupling enzymes, flagging Mtb FBA hits. shares compounds with FBA Mtb inh. GDH-TPI coupled enzyme counterscreen, fluorescence. inhibition, % at 1 µM. 5,600 compounds, 81% hits. AID 652141; in the data active = inhibition above about 10%
GDH-TPI DR: counter-screen for M. tuberculosis FBA inhibitors: GDH-TPI dose response | shares compounds with FBA Mtb inh | IC50, µM | 170 compounds, 79% hits | GDH-TPI coupled enzyme assay, fluorescence, artifact counterscreen
Large screens that a line does not name were inactive (follow-up assays come after a bar, where shown). Unless noted, no rule for the calls is given here.

Cc1c(OC(C)C(=O)NCc2ccncc2)ccc2c3c(c(=O)oc12)CCC3 (configuration not stated)	FBA Mtb inh 73.5 | Mtb FBA confirm 83.1 | GDH-TPI counter-2 53.1
COc1ccccc1NC(=O)N1CCCC1C(=O)Nc1ccc2c(c1)OCO2 (configuration not stated)	FBA Mtb inh 28.2 | Mtb FBA confirm 98.5 | GDH-TPI counter-2 86.5
CSc1nc2ncc3c(n2n1)CC1c2ccccc2CCN1C3=O (configuration not stated)	FBA Mtb inh 53.5 | Mtb FBA confirm 75.9 | GDH-TPI counter-2 58.0
O=C(Nc1ccccc1)N1CCN(c2ccccc2)CC1	none (no result: Mtb betalactam, RecA intein inh, UGM FP inh, Rv3671c inh)
CCN(CC)CCCNC(=O)CCC(=O)Nc1ccc2nc(N3CCCCC3)cc(C)c2c1	FBA Mtb inh 107.9 | Mtb FBA confirm 87.5 | GDH-TPI counter-2 94.5
Cc1cccc(Oc2coc3cc(O)ccc3c2=O)c1	FBA Mtb inh 37 | Mtb FBA confirm 72 | GDH-TPI counter-2 63
COc1ccc(NC(=O)c2cc(C3CCCCN3C(=O)c3ccc(NC(C)=O)cc3)on2)c(C)c1 (configuration not stated)	none (no result: Mtb betalactam, RecA intein inh, UGM FP inh, Rv3671c inh)
CCN(CC(=O)Nc1ccc(NC(C)=O)cc1)C(=O)COc1ccccc1Cc1ccccc1	none (no result: Rv3671c inh)
O=C(COC(=O)c1cc(=O)[nH]c2ccccc12)NC1CCCC1	none
CC(=O)Nc1ccc(S(=O)(=O)Nc2nc3ccccc3nc2Nc2ccc3ccccc3c2)cc1	none
CCN(C(=O)c1cnc(NC(C)C)cc1C(F)(F)F)c1ccc(Cl)cc1Cl	FBA Mtb inh 50.6 | Mtb FBA confirm 85.2 | GDH-TPI counter-2 62.1
CCOP(=O)(OCC)C(Nc1cccc([N+](=O)[O-])c1)c1ccccc1 (configuration not stated)	none
O=C(O)CN(c1ccccn1)S(=O)(=O)c1ccc(Cl)cc1	FBA Mtb inh 35.1 | Mtb FBA confirm 39.2 | GDH-TPI counter-2 36.1
CCOC(=O)Cc1csc(NS(=O)(=O)c2ccc(SC)cc2)n1	none
CC1(C)C=Cc2cc3ccc(=O)oc3cc2O1	FBA Mtb inh 48 | Mtb FBA confirm inactive | GDH-TPI counter-2 inactive | GDH-TPI DR 5.7
Cc1oc2nc(SCCCC(=O)NCCO)nc(N)c2c1C	none
CC(C)=CCN1CCN(Cc2cnc(N3CCOCC3)s2)CC1CCO (configuration not stated)	none
CCCc1c(C(=O)N/N=C/C(C)=C/c2ccco2)nnn1-c1nonc1N	none
C=CCn1c(=NC(=O)c2ccc(S(=O)(=O)N3CCc4ccccc4C3)cc2)sc2cc(S(N)(=O)=O)ccc21	none
COc1ccc(-c2nc(C(=O)NCC3CCCO3)cc3c2[nH]c2ccccc23)cc1 (configuration not stated)	FBA Mtb inh 30 | Mtb FBA confirm active | GDH-TPI counter-2 active
N/C(=N\S(=O)(=O)c1ccccc1)c1ccc([N+](=O)[O-])cc1	none
CCOc1cc2c(C#N)c(N3CCCCC3)nc(N)c2c(N)n1	FBA Mtb inh 28 | Mtb FBA confirm 84 | GDH-TPI counter-2 53
O=c1c2cc([N+](=O)[O-])cc([N+](=O)[O-])c2[nH]n1-c1ccccc1	none
CCOC(=O)c1cnc2ccc(C)cn2c1=O	FBA Mtb inh 65 (no result: RecA intein inh) | Mtb FBA confirm inactive | GDH-TPI counter-2 inactive
CCCNC(=O)c1ccc(-c2nc3ccccc3s2)s1	FBA Mtb inh 48.2, GDH-TPI counter-1 32.3 | Mtb FBA confirm 99.6 | GDH-TPI counter-2 65.9
CCc1ccc(O)c(N=Cc2cccc(C)c2O)c1	none
Cc1ccc(/C=N/NC(=O)c2c(C)nc3ccc(Br)cn23)cc1	none
Cn1c(O)c(N=NC(=O)Cn2c(C(F)(F)F)nc3ccccc32)c2ccccc21	none
CC1(C)Oc2cc3oc(=O)ccc3c3c2C2C1CCC(C)(O3)C2O (configuration not stated)	FBA Mtb inh 29 (no result: Mtb betalactam, RecA intein inh, UGM FP inh, Rv3671c inh) | Mtb FBA confirm 154 | GDH-TPI counter-2 121
CCc1ccccc1Oc1coc2cc(O)ccc2c1=O	FBA Mtb inh 31 | Mtb FBA confirm 111 | GDH-TPI counter-2 75
COc1ccc(S(=O)(=O)N2CCCCCC2)cc1C(=O)NCCOc1ccc(C)cc1	none
CCOc1c2ccc(C(=O)NCc3ccc(C(F)(F)F)cc3C(F)(F)F)cc2nn1C	FBA Mtb inh 60 | Mtb FBA confirm 127 | GDH-TPI counter-2 104
COc1ccc(-c2cc(C(F)(F)F)n3nc(C(=O)NCCCn4ccnc4)cc3n2)cc1	FBA Mtb inh 48.2 | Mtb FBA confirm inactive | GDH-TPI counter-2 inactive
CCn1ccnc1CN1CCCC(C(=O)c2ccc3cc(OC)ccc3c2)C1 (configuration not stated)	none
Cc1nc(SCC(=O)N2CCN(c3ccccc3)CC2)c2oc3ccccc3c2n1	FBA Mtb inh 31 | Mtb FBA confirm active | GDH-TPI counter-2 active
CC(/C=C/c1ccc(O)cc1)=N/O	FBA Mtb inh 67.5 | Mtb FBA confirm inactive | GDH-TPI counter-2 inactive
Nc1nc(Nc2ccccc2)nc(NCc2ccco2)c1[N+](=O)[O-]	none
Cc1cc(C)c(S(=O)(=O)c2ccccc2)c(=O)[nH]1	none
COc1ccccc1C1CCN(C(=O)c2cnn(-c3ccccc3)c2C)CC1	none
Cn1nccc1C(=O)N1CCCC(Nc2ccc(F)cc2)C1 (configuration not stated)	none
COc1cc(OC)cc(-c2c(-c3cccs3)c3cc(-c4ccc5cc[nH]c5c4)ccc3n2C)c1	FBA Mtb inh 28, GDH-TPI counter-1 38 (no result: RecA intein inh) | Mtb FBA confirm 116 | GDH-TPI counter-2 111
Cc1cc(=O)oc2cc(OCC(=O)N3CCCC3)ccc12	FBA Mtb inh 40.7 (no result: RecA intein inh) | Mtb FBA confirm inactive | GDH-TPI counter-2 inactive | GDH-TPI DR 5.29
COc1ccc(NC(=O)C(CC(=O)O)Cc2ccc(C)cc2)cc1 (configuration not stated)	none
CCC1(c2ccc(F)cc2)NC(=O)N(CC(=O)N2CC(=O)Nc3ccccc32)C1=O (configuration not stated)	FBA Mtb inh 29.2 | Mtb FBA confirm 163.3 | GDH-TPI counter-2 116.5
C=CCn1c2ccccc2c(=O)c2cc(C#CC3(O)CCCCC3)ccc21	FBA Mtb inh 65 | Mtb FBA confirm 134 | GDH-TPI counter-2 108
O=C(CSCC(=O)Nc1cccc2ccccc12)Nc1cccc2ccccc12	none
COC(=O)CCNC(=O)Cc1ccc(S(=O)(=O)N2CCCCC2)s1	none (no result: Mtb betalactam, RecA intein inh, UGM FP inh, Rv3671c inh)
COc1ccccc1OCCN1CSC(=S)N(C)C1	none
COC(=O)c1cc(NC(=O)CSc2nnc(CN3CCOCC3)n2C)ccc1Cl	none
c1coc(C2Nc3ccccc3-c3nc4ccccc4n32)c1 (configuration not stated)	FBA Mtb inh 101 | Mtb FBA confirm 153 | GDH-TPI counter-2 120

From PubChem
